CYP2C9 inhib = blockers of cytochrome P450 2C9 activity – biochemical, luminescence, ADME assay, primary screen; inhibition, % at 5 µM; hit rate 20% among 96,000; CYP2C9 Supersomes, luciferin-H conversion;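 active = blocking of liver enzyme CYP2C9 beyond about 50% at 5 µM, limit read from the data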
CYP2C19 inhib = blockers of cytochrome P450 2C19 activity – biochemical, luminescence, ADME assay, primary screen | P33261 | CYP2C19 Supersomes, luciferin-H EGE luminescence, 30 min | inhibition, % at 5 µM | hit rate 21% among 96,000 | AID 778, 2007;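 active = CYP2C19 inhibition above a set limit at 5 µM in the primary screen, cut at about 50% in these data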
Target sequence (P33261 whole entry, looked up): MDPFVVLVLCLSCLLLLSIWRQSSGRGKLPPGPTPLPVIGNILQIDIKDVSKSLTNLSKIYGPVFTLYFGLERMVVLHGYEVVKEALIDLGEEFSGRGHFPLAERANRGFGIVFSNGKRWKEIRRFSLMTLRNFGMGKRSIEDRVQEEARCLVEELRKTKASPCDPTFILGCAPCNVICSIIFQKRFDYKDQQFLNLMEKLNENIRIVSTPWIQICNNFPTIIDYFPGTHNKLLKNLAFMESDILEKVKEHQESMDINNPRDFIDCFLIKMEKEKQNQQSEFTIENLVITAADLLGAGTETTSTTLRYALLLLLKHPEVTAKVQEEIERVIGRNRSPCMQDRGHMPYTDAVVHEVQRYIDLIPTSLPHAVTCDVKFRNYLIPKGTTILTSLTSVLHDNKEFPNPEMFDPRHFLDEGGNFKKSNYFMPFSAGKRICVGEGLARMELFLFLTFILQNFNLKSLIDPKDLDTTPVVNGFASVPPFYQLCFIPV
CYP2C9 activ = human CYP2C9 activators, primary screen, biochemical, luminescence; recombinant CYP2C9, luciferin-H conversion; stronger effect = higher value; factor 1 = untreated enzyme, 0 = blocked; activation factor at 5 µM; hit rate 1.4% among 96,000; Cytochrome P450 2C9 (Homo sapiens), P11712;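 active = activation factor of 2 or more for CYP2C9 at a 5 µM dose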
PLAP activator = PLAP enzyme activators, biochemical, luminescence, HTS; activation fold at 20 µM; purified PLAP enzyme, luminescent substrate read-out; stronger effect = higher value; Alkaline phosphatase, placental type (Homo sapiens), P05187; hit rate 1.2% among 96,000; in the data active = activation fold above about 2
CYP2C19 activ = human CYP2C19 activators, primary screen, biochemical, luminescence. Cytochrome P450 2C19 (Homo sapiens), P33261. recombinant CYP2C19, luciferin-H EGE luminescence; stronger effect = higher value; 0 = fully inhibited enzyme, 1 = untreated enzyme. activation factor at 5 µM. 96,000 tested, under 10 active. AID 1025, 2008;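 active = activation factor of at least 2 at 5 µM in the primary screen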
Hits are given with their value; . = inactive; / = no result shown. Shown are actives, neighbours in structure and some others; about 31% of the full set was active somewhere.

SMILES	CYP2C9 inhib	CYP2C19 inhib	CYP2C9 activ	PLAP activator	CYP2C19 activ
OCCOCCNc1ncnc2sc(-c3ccccc3)cc12	59	64	.	2.2	.
O=C(c1ccco1)N1CCN(C(=O)c2cc(-c3ccccc3)nc3ccccc23)CC1	.	.	.	.	.
COc1ccc(CCNC(=O)c2c[nH]c3ccccc3c2=O)cc1OC	.	50	.	.	.
CNC(=O)CN(C1CCCCC1)S(=O)(=O)c1ccc(OC)c(Cl)c1	.	.	.	.	.
CC(=O)Nc1ccc(S(=O)(=O)NCc2ccc(C(=O)NC(C)c3ccccc3)cc2)cc1 (centres undefined)	91	.	.	.	.
CCn1c(SCC(=O)N(Cc2ccccc2)C2CCS(=O)(=O)C2)nc2ccccc2c1=O (centres undefined)	95	81	.	.	.
O=C(c1cncc(Br)c1)N1CCCc2ccccc21	.	62.2	.	.	.
Cc1ccc(NC(=O)c2cccc(N3C(=O)CCC3=O)c2)nc1	.	.	.	.	.
Clc1ccccc1-c1nn2c(COc3ccccc3)nnc2s1	82	95	.	.	.
CCOC(=O)N1CCN(C(=O)CN(C2CCCCC2)S(=O)(=O)c2c(C)cc(C)cc2C)CC1	62.9	.	.	.	.
O=C(COc1ccc(/C=N/NS(=O)(=O)c2ccccc2)cc1)Nc1ccc(F)cc1	64.8	.	.	.	.
CNC(=O)CSc1nnc(COc2ccc(Cl)cc2)n1CCOC	.	.	.	.	.
O=C(c1ccco1)N1CCN(C(=O)C2Cc3ccccc3CN2S(=O)(=O)c2ccc(F)cc2)CC1 (centres undefined)	.	76.1	.	.	.
C=CCc1ccccc1OCC(=O)OCCNC(=O)c1cccnc1	.	.	.	.	.
Cc1ccc(-n2nc3c(c2NC(=O)c2ccc(Br)o2)CSC3)c(C)c1	67	.	.	.	.
CCc1nnc(NC(=O)C(=O)NCCOC(=O)c2ccccc2Cl)s1	.	.	.	.	.
O=C(CSc1nnc(-c2cccnc2)o1)OC1CCCCC1	.	.	.	.	.
COc1ccc(/C(O)=C2/C(=O)C(=O)N(c3ncccn3)C2c2ccc(OC)c(OC)c2)cc1 (centres undefined)	.	.	.	.	.
O=Nc1ccc(NOC(=O)c2ccc(Br)cc2)cc1	.	.	.	.	.
CC(C)C(NC(=O)C12CC3CC(CC(C3)C1)C2)C(=O)O (centres undefined)	.	.	.	.	.
N#Cc1cn(Cc2cccc(Cl)c2)c2ccccc12	93	93	.	.	.
Cc1ccc(/C=C/C(=O)c2c(C)cc(C)[nH]c2=O)cc1	.	89	.	.	.
COc1cc(C(c2c(C)[nH][nH]c2=O)c2c(C)[nH][nH]c2=O)ccc1OCc1ccc([N+](=O)[O-])cc1	.	.	.	2.6	.
O=c1[nH][nH]c(-c2ccccc2)c1C=Nc1cccc(Cl)c1	.	53	.	.	.
COC(=O)CNc1nc(-c2ccncc2)nc2ccccc12	84	56	.	.	.
SMILES	CYP2C9 inhib	CYP2C19 inhib	CYP2C9 activ	PLAP activator	CYP2C19 activ
Cc1noc(NS(=O)(=O)c2ccc(NC(=O)c3ccc(Br)o3)cc2)c1C	.	.	.	.	.
Cc1cc(NC(=O)c2cc(-c3ccc4c(c3)OCO4)on2)n(-c2ccccc2)n1	.	.	.	.	.
O=C(c1ccccc1)n1nnc2ccccc21	.	.	.	.	.
O=C(c1ccc(F)cc1)c1cc2ccccc2o1	.	.	.	.	.
CCC(C)Cn1c(C(C)O)nc2ccccc21 (centres undefined)	.	.	.	.	.
COc1ccc(-c2nn(-c3ccccc3)cc2C#N)cc1	.	.	.	.	.
CCn1c(=O)c2c(n3cnnc13)-c1ccccc1CC21CCCCC1	.	.	.	.	.
CCn1c(SCC(=O)O)nnc1-c1cc2c(C)nn(-c3ccccc3)c2s1	.	.	.	.	.
CCOc1ccc(-c2n[nH]c(C)c2Oc2ccc(OC)cc2)c(O)c1	99	100	.	/	.
COc1ccc(C)cc1-n1c(SCC(=O)Nc2cc(C)on2)nc2sc(C)c(C)c2c1=O	.	.	.	.	.
COC(=O)Cc1cc(=O)oc2cc(OC)ccc12	.	.	.	.	.
COc1ccc(CNC(=O)C/C(C)=N/NC(=O)C(c2ccccc2)c2ccccc2)cc1	56	.	.	.	.
O=C(NCCCCCCNC(=O)OC1CCS(=O)(=O)C1)OC1CCS(=O)(=O)C1 (centres undefined)	.	.	.	.	.
CCOC(=O)Nc1ccc(C)cc1C	.	.	.	.	.
O=C(CSc1nc2ccccc2c(=O)n1Cc1ccco1)N1CCCCCC1	94.6	57.8	.	.	.
CC1(C)CC(=O)C(C(=O)/C=C/NCCc2ccccc2)C(=O)C1	74	.	.	.	.
Cc1ccc(CNC(=O)CCc2nc3ccccc3c(=O)[nH]2)cc1	.	.	.	.	.
Cc1occc1-c1nnc(SCCCC(=O)c2ccc(F)cc2)n1C	54	72	.	.	.
O=C(O)CCCC(=O)N(Cc1ccccc1)Cc1ccccc1	.	.	.	.	.
COCC(COCCCNC(=O)Nc1ccc(Br)cc1)OC (centres undefined)	.	.	.	.	.
COc1ccc(C(=O)Nc2cc(OC)ccc2OC)cc1	.	71	.	.	.
N#C/C(=C\c1ccc(F)cc1)c1n[nH]c(Cn2cncn2)n1	58.4	.	.	.	.
Cc1cc(NC(=O)CSc2nc3ccccc3c(=O)n2Cc2ccccc2)no1	.	.	.	.	.
O=C(O)c1cc(-c2ccncc2)nc2ccc(S(=O)(=O)N3CCOCC3)cc12	59.6	.	.	.	.
CN1c2ccsc2C(O)=C(C(=O)Nc2ccccc2)S1(=O)=O	72.6	.	.	.	.
SMILES	CYP2C9 inhib	CYP2C19 inhib	CYP2C9 activ	PLAP activator	CYP2C19 activ
COc1ccc(F)cc1S(=O)(=O)N1CCN(Cc2ccc3c(c2)OCO3)CC1	.	56	.	.	.
COc1cc(Cl)c(C)cc1NC(=O)COc1ccccc1[N+](=O)[O-]	.	.	.	.	.
CC1(C)Cc2c(ccc3ccccc23)/C(=C/C#N)N1	.	.	.	.	.
CCC(=O)Nc1nnc(C(C)(C)C)s1	.	.	.	.	.
CCOc1cccc(-c2nnc3sc(-c4cc(OC)c(OC)c(OC)c4)nn23)c1	63	.	.	.	.
Cc1cccc(C)c1NC(=O)CSc1nnc(-c2ccncc2)n1Cc1ccco1	67	73	.	.	.
C=CCn1c(SC(C)C(=O)NC2(C#N)CCCCC2)nnc1-c1ccc(OC)cc1 (centres undefined)	.	.	.	.	.
O=C(CSc1nc(-c2ccccc2)cc(=O)[nH]1)N1CCOCC1	.	.	.	.	.
